Laboratory results as given in PubChem BioAssay (NCATS).
Where “and” joins values, the source holds several entries; their conditions need not be identical. Equal values may be shown once. Results filed as inconclusive are left out. A number with no mark means an inactive call. The call rests on the fitted dose curve; in most records, active means well fitted cell-killing curve with a large enough effect in the repeat runs; inconclusive means weak or mixed curves; inactive means flat fitted curve, though single readings scatter.

Assay: qHTS assay for small molecule agonists of the antioxidant response element (ARE) signaling pathway measured by Nrf2-dependant transcriptional activity - cell viability counter screen (AID 720653)
Conditions: ARE-bla HepG2 viability, CellTiter-Glo ATP luminescence, 16 h; active compounds read low
Outline: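 Cytotoxicity counter screen: intracellular ATP quantified by CellTiter-Glo luminescence in the same ARE-bla HepG2 plates, after 16 h compound exposure and a 2 h beta-lactamase substrate step.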
On the % scale 0 is the no-effect control and ±100 the full control effect.

Row | SMILES | max response
1 | Nc1ccc([As](=O)(O)O)cc1 | -9.13%
2 | CC(C)NC(C)C | -19.4%
3 | NCCc1ccc(O)cc1 | 13.6%
4 | CC(C)c1cccc(C(C)C)c1O | -3.43%
5 | Nc1ccccc1C(=O)O | 1.19%
6 | CCC(C)(C)c1ccc(O)cc1 | -17% and -1.76%
7 | C[C@]12CCC(=O)C=C1CC[C@@H]1[C@@H]2CC[C@]2(C)C(=O)CC[C@@H]12 | 3.62% and -13.2%
8 | O=C1c2ccccc2C(=O)C1C(=O)C(c1ccccc1)c1ccccc1 | -16.2%
9 | O=C(O)CCCc1ccc(N(CCCl)CCCl)cc1 | -0.747% and 2.01%
10 | Nc1nc(N)nc(NC2CC2)n1 | 14.5%
11 | CC1(C)C(C=C(Cl)Cl)C1C(=O)OC(C#N)c1cccc(Oc2ccccc2)c1 (configuration not stated) | -2.42%
12 | COc1cc(OC)c(OC)cc1C=O | 3.08%
13 | COP(=S)(OC)SCN1C(=O)c2ccccc2C1=O | 3.01%
14 | C[C@]12CCC(=O)C=C1CC[C@@H]1[C@@H]2CC[C@@]2(C)[C@H]1CC[C@]2(C)O | 11%
15 | CN1C[C@H](C(=O)N[C@]2(C)O[C@@]3(O)[C@@H]4CCCN4C(=O)[C@H](Cc4ccccc4)N3C2=O)C=C2c3cccc4[nH]cc(c34)C[C@H]21 | -19% and -17.1%
16 | Oc1ccc(Cl)cc1 | -5.13%
17 | CCCC(C)(COC(N)=O)COC(N)=O | 2.78% and -4.68%
